Measurements from ChEMBL document CHEMBL1157539, “Thousands of chemical starting points for antimalarial lead identification” (Nature, 2010).

What was measured:
Format in all cases: functional
[1] = test system: Plasmodium falciparum; test: GSK_TCMDC: Inhibition of Plasmodium falciparum 3D7 in whole red blood cells, using parasite LDH activity as an index of growth. Test compounds present at 2uM
[2] = test system: Plasmodium falciparum; test: GSK_TCMDC: Inhibition of Plasmodium falciparum Dd2 in whole red blood cells, using parasite LDH activity as an index of growth. Test compounds present at 2uM
[3] = test system: HepG2; test: GSK_TCMDC: Percent inhibition of human HepG2 cell line. Test compounds present at 10uM.

SMILES | Inhibition [1] [%] | Inhibition [2] [%] | Inhibition [3] [%]
Cn1c(NC(=O)C2CCC(CNC(=O)c3ccc(O)c(-c4ccc(Cl)c(Cl)c4)c3)CC2)nc2ccccc21 (stereo unspecified) | 99 | 100 | 40
CC1(C)NC(N)=NC(=N)N1OCc1nc(N)nc(Nc2ccccc2)n1 | 98 | 0 | 3
NC1=NC2(CCCCC2)N(OCCCCCCN2C(=O)c3ccccc3C2=O)C(N)=N1 | 98 | 16 | 20
Fc1ccc2c(NN=CC=Cc3ccccc3)ccnc2c1 | 100 | 98 | 0
O=C(O)C(F)(F)F.Oc1ccc(CCNc2nc(NCCCOc3cccc(-c4ccccc4)c3)nc(N3CCNCC3)n2)cc1 | 89 | 14 | 40
Cc1c(Cn2ncc(N3CC(C)NC(C)C3)c(Cl)c2=O)cccc1NC(=O)Nc1ccc(-c2ccccc2)cc1.O=C(O)C(F)(F)F (stereo unspecified) | 97 | 35 | 97
O=C(NCC1CC1)C1CCN(C(c2ccccc2)c2nc3ccccc3s2)CC1 (stereo unspecified) | 92 | 49 | 0
N#Cc1cccc(NC(=O)NC2CCN(CCCCCNC(=O)/C=C/c3ccc(Cl)c(Cl)c3)CC2)c1 | 100 | 7 | 31
O=C(Nc1cccc(C(F)(F)F)c1)NC1CCN(c2ccnc3cc(Cl)ccc23)C1.O=C(O)C(F)(F)F (stereo unspecified) | 100 | 89 | 18
CN1CCc2cc(O)c(NS(=O)(=O)c3ccc(-c4ccc(Cl)cc4)cc3)cc2CC1.Cl | 100 | 3 | 7
Cl.O=C(NC1CCC(CCN2Cc3cccc(C(F)(F)F)c3C2)CC1)c1cccc(-c2cccnc2)c1 (stereo unspecified) | 100 | 67 | 26
CCCCCCN1CCCN(Cc2cccc(C(=O)Nc3ccc(C(C)(C)C)cc3)c2)CC1.O=C(O)C(F)(F)F | 93 | 23 | 41
O=C(NCC1CCCCC1)c1cc(=O)c2ccccc2o1 | 98 | 77 | 0
CN1CCOc2ccc(Nc3nnc(-c4cccc(-c5cccnc5)c4)o3)cc2C1 | 100 | 100 | 0
CC(C)Cn1cc(C2CCN(CCN3CCC(CNC(=O)c4ccc(NC(=O)c5cc(Cl)cc(Cl)c5)cc4)CC3)CC2)c2ccccc21 | 91 | 96 | 53
O=C(O)C(F)(F)F.c1cc(CNC2CCCC2)cc(-c2ccc(CNc3ccc4ncccc4c3)cc2)c1 | 98 | 24 | 32
Cl.NCCCOc1cnc(-c2ccccc2)c2nc(-c3nonc3N)n(CCc3ccccc3)c12 | 93 | 86 | 56
CN1CCCN(Cc2ccc(-c3cccc(NC(=O)c4ccc(Cl)cc4)c3)cc2)CC1.O=C(O)C(F)(F)F | 98 | 50 | 34
Cc1cccc2nc(-c3cccc(-c4cccc(NC(=O)COc5ccccc5C(N)=O)c4)c3)[nH]c12 | 100 | 88 | 22
CCCN(CCC)CCCNc1ccc(C(=O)Nc2ccc(C(C)C)cc2)cc1[N+](=O)[O-] | 98 | 38 | 17
Cc1c(C)c2c(c(C)c1O)CCC(C)(CCC(=O)O)O2 (stereo unspecified) | 96 | 0 | 8
Cc1cc(OCCCN2CCN(CCN3CCOCC3)CC2)ccc1NC(=O)COc1ccc(Cl)cc1C(=O)c1cc(Cl)cc(C#N)c1 | 99 | 78 | 30
COc1ccc(CCNCCCCNCCc2ccc(OC)c3ccccc23)c2ccccc12.CS(=O)(=O)O | 100 | 33 | 100
CS(=O)(=O)c1cccc(-c2cnc3[nH]cc(-c4ccc(CCC(=O)O)cc4)c3c2)c1 | 97 | 99 | 1
CNc1ccc(CNCc2ccc(-c3ccc(-c4nc5cc(F)ccc5[nH]4)cc3)cc2)cc1.O=C(O)C(F)(F)F | 100 | 95 | 38
CC(=O)OC[C@H]1O[C@@H](C#Cc2ccccc2)[C@H](OC(C)=O)[C@@H](OC(C)=O)[C@@H]1OC(C)=O | 95 | 90 | 5
O=C(c1ccc(-c2cccc(-c3nc4cc(F)ccc4[nH]3)c2)cc1)N1CCCCC1CN1CCC(O)C1 (stereo unspecified) | 91 | 0 | 11
